Inconclusive results are not listed. Active and inactive are the calls of the source. The calls were made as follows: active = hit-call score of the fitted dose curve at least 0.9, where 1 is the maximum; inconclusive = response in the unintended direction; inactive = score below 0.9.

The AC50 is the midpoint of the concentration-response curve, whichever way the signal moves.

Experiment [1] has as its target rat Glutamate, MK-801 Agonist Site (GluNMDA_MK801), Grin1 (gene 24408) (UniProt P35439). Nature of the experiment: NVS_LGIC_rGluNMDA_MK801_Agonist: NovaScreen (NVS) Ligand-Gated Ion Channel Assay for rat Glutamate, MK-801 Agonist Site (GluNMDA_MK801) (AID 2283340). The essentials: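 Rat forebrain membrane preparation; MK-801-site radioligand binding read by filtration and scintillation after 1.5 h. Single-point 25 uM duplicate screen, followed by singleton concentration series to 50 uM max; DMSO baseline.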

The next experiment relates to NCBI gene 100848466. In words: NVS_NR_bPR: NovaScreen (NVS) Nuclear Receptor Binding Assay for bovine Progextron Receptor (PR) (AID 2283343).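 As to AC50: actives lower bound radioligand signal below DMSO meaning displacement of the label.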 The essentials: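 Competitive radioligand binding with membranes from bovine uterus, scintillation read-out at 18 h post-dose. Compounds first tested in duplicate at 25 uM, then actives in concentration series; loss-of-signal relative to DMSO.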

Experiment [2] deals with human Constitutive Androstane Receptor (CAR), NR1I3 (gene 9970) (UniProt Q14994). In words: NVS_NR_hCAR_Antagonist: NovaScreen (NVS) Nuclear Receptor Binding Assay for human Constitutive Androstane Receptor Antagonism (CAR) (AID 2283344). The essentials:
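Single 25 uM duplicate primary screen, with concentration-series follow-up on actives. Cell-free binding format run in antagonist mode, TR-FRET signal taken 1 h post-dose; activity is signal loss relative to DMSO.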

The target of experiment [3] is bovine Estrogen Receptor (ER), ESR1 (gene 407238) (UniProt P49884). In words: NVS_NR_bER: NovaScreen (NVS) Nuclear Receptor Binding Assay for bovine Estrogen Receptor (ER) (AID 2283345).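 Also: actives lower the bound radioligand count which means they displace the ER ligand.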 The essentials:
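Displacement of a radioligand from estrogen receptor in bovine uterine membrane preparations; scintillation signal taken at 18 hours, DMSO as baseline. Single-concentration duplicates (25 uM) preceded concentration-response follow-up of actives.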

In experiment [4] the target is Estrogen receptor (Homo sapiens) (UniProt P03372). Nature of the experiment: NVS_NR_hER: NovaScreen (NVS) Nuclear Receptor Binding Assay for human Estrogen Receptor (ER) (AID 2283348). The essentials:
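Cell-free MCF7-derived ER preparation, specific radioligand displaced by test compound, read by scintillation counting 18 h post-dosing. Duplicate single-point 25 uM screen, then concentration-response confirmation; DMSO baseline.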

Experiment [5] has the same target. Nature of the experiment: OT_ER_ERaERa_1440: Odyssey Thera (OT) 24-hour HEK293T Protein-Complementation Assay for Estrogen Receptor-alpha/-alpha Homodimer (AID 2283349).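 Also: hits raise fluorescence above DMSO for agonists and antagonists alike.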 The essentials: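 HEK293T, stable ERα LBD (aa 310-547) homodimer PCA; 24 h compound exposure; mean fluorescence intensity (nuclear for agonists, nuclear plus cytoplasmic for antagonists) vs vehicle; positive fitting direction, DMSO baseline.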

Experiment [6] shares this target. In words: OT_ER_ERaERa_0480: Odyssey Thera (OT) 8-hour HEK293T Protein-Complementation Assay for Estrogen Receptor-alpha/-alpha Homodimer (AID 2283351).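 Also: rise in fluorescence from reassembled reporter fragments on ERα LBD homodimer in nucleus or whole cell.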 The essentials:
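HEK293T cells stably expressing a PCA pair of ER alpha LBD (residues 310-547) were dosed for 8 hours. The gain in fluorescence intensity, nuclear for agonists and whole-cell for antagonists, was measured by laser scanning cytometry against DMSO vehicle.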

Experiment [7] has as its target Androgen Receptor/SRC-1 Co-activator, AR (gene 367) (UniProt P10275). In words: OT_AR_ARSRC1_0480: Odyssey Thera (OT) 8-hour HEK293T Protein-Complementation Assay for Androgen Receptor/SRC-1 Co-activator (AID 2283354).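 Also: hits raise the complementation signal above DMSO so AC50 marks enhancers.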 The essentials: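 Reconstituted split-Venus YFP signal from AR–SRC-1 interaction, read by imaging 8 h post-dose in stable HEK293T lines. The 488 nm nucleus-to-cytoplasm ratio (≥400 cells/image) was fitted upward against DMSO.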

Experiment [8] concerns the target T1, Estrogen receptor (Homo sapiens) + Estrogen receptor beta (Homo sapiens) (UniProt P03372+Q92731). Nature of the experiment: OT_ER_ERaERb_1440: Odyssey Thera (OT) 24-hour HEK293T Protein-Complementation Assay for Estrogen Receptor-alpha/-beta Homodimer (AID 2283356).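 Also: heteromer of ER alpha and ER beta binding domains; hits raise reporter fluorescence and both agonists and antagonists give an increase.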 The essentials: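 Fragment complementation between ER alpha (310-547) and ER beta (263-489) ligand-binding domains in HEK293T cells; signal read 24 h post-dosing by laser scanning cytometer. Gain of fluorescence relative to DMSO fitted.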

Experiment [9] deals with Retinoic acid receptor alpha (Homo sapiens) (UniProt P10276). Nature of the experiment: NVS_NR_hRAR_Antagonist: NovaScreen (NVS) Nuclear Receptor Binding Assay for human Retinoic Acid Alpha Receptor Antagonism (RAR) (AID 2283358). The essentials: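 RARalpha antagonism was read by TR-FRET as loss of binding signal versus DMSO, 2 h after chemical addition, in a biochemical format. Single-concentration duplicates (25 uM) were run first, and actives were retested in concentration series.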
Chain of Retinoic acid receptor alpha (Homo sapiens) (P10276 whole entry, looked up): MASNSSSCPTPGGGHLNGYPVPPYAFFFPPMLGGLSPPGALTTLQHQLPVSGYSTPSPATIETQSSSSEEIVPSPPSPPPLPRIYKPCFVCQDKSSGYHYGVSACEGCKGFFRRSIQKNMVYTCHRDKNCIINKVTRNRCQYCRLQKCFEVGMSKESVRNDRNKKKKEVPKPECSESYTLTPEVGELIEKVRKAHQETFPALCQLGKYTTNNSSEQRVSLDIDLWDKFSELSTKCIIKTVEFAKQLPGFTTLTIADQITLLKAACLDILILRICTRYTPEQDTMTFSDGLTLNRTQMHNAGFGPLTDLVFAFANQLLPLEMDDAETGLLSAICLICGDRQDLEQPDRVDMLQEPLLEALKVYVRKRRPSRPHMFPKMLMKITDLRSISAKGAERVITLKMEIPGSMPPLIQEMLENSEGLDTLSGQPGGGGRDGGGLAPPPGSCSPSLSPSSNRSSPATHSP

Experiment [10] deals with chimpanzee Androgen Receptor (AR), AR (gene 747460) (UniProt O97775). In words: NVS_NR_cAR: NovaScreen (NVS) Nuclear Receptor Binding Assay for chimpanzee Androgen Receptor (AR) (AID 2283346).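 Also: radioligand displacement from AR measured by scintillation counting in a cell-free assay; a loss of bound radioligand signal versus DMSO counts as binding.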 The essentials: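 Cell-free competition binding with insect-cell (Sf9/Sf21) extracted chimpanzee AR; scintillation signal from lysate at 72 h. Screened in duplicate at 25 uM, then concentration-response for actives; fitting relative to DMSO.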

The target of experiment [11] is T1, Estrogen receptor (Homo sapiens) + Estrogen receptor beta (Homo sapiens). In words: OT_ER_ERaERb_0480: Odyssey Thera (OT) 8-hour HEK293T Protein-Complementation Assay for Estrogen Receptor-alpha/-beta Heterodimer (AID 2283352). The essentials:
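Fluorescence increase from reconstituted reporter fragments, quantified by laser scanning cytometer, reflects ER-alpha/ER-beta heterodimer formation in human HEK293T cells. Exposure 8 h; positive-direction fitting against DMSO vehicle.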

Experiment [12] deals with Estrogen receptor beta (Homo sapiens) (UniProt Q92731). Nature of the experiment: OT_ER_ERbERb_0480: Odyssey Thera (OT) 8-hour HEK293T Protein-Complementation Assay for Estrogen Receptor-beta/-beta Homodimer (AID 2283357).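 Also: active means signal gain over DMSO baseline.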 The essentials:
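ER-beta LBD homodimer PCA stably expressed in HEK293T; 8 h compound exposure, then formaldehyde fixation and Draq5 staining. Gain in nuclear/cytoplasmic fluorescence intensity versus DMSO vehicle, read on laser scanning cytometer.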

The test system of experiment [13] is guinea pig Histamine Receptor (H2), gene 100729734. In words: NVS_GPCR_gH2: NovaScreen (NVS) G Protein-Coupled Receptor Assay for guinea pig Histamine Receptor (H2) (AID 2283342). The essentials:
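Guinea pig striatal membrane preparation with specific radioligand; bound counts measured by filtration and scintillation 1 h post-dosing, DMSO as baseline. Chemicals passing a 25 uM duplicate screen were titrated to a 50 uM maximum.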

For experiment [14], the target named is Bile acid receptor (Homo sapiens) (UniProt Q96RI1). In words: NVS_NR_hFXR_Antagonist: NovaScreen (NVS) Nuclear Receptor Binding Assay for human Farnesoid X Receptor Antagonism (FXR) (AID 2283350). The essentials: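 Antagonist-format time-resolved FRET binding assay with extracted human receptor protein, read 1 hour after compound addition. Compounds first screened at 25 uM in duplicate, then actives tested in concentration series, with loss of signal relative to DMSO.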

The target is the same in experiment [15]. Nature of the experiment: NVS_NR_hFXR_Agonist: NovaScreen (NVS) Nuclear Receptor Binding Assay for human Farnesoid X Receptor Agonism (FXR) (AID 2283347). The essentials:
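Agonist-mode FXR assay read by time-resolved FRET 1 h after compound addition, using isolated human receptor protein without cells. Duplicate 25 uM single-point primary screen, concentration series for confirmed actives; DMSO as baseline.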

Chain of Androgen Receptor/SRC-1 Co-activator, AR (gene 367) (P10275 whole entry, looked up): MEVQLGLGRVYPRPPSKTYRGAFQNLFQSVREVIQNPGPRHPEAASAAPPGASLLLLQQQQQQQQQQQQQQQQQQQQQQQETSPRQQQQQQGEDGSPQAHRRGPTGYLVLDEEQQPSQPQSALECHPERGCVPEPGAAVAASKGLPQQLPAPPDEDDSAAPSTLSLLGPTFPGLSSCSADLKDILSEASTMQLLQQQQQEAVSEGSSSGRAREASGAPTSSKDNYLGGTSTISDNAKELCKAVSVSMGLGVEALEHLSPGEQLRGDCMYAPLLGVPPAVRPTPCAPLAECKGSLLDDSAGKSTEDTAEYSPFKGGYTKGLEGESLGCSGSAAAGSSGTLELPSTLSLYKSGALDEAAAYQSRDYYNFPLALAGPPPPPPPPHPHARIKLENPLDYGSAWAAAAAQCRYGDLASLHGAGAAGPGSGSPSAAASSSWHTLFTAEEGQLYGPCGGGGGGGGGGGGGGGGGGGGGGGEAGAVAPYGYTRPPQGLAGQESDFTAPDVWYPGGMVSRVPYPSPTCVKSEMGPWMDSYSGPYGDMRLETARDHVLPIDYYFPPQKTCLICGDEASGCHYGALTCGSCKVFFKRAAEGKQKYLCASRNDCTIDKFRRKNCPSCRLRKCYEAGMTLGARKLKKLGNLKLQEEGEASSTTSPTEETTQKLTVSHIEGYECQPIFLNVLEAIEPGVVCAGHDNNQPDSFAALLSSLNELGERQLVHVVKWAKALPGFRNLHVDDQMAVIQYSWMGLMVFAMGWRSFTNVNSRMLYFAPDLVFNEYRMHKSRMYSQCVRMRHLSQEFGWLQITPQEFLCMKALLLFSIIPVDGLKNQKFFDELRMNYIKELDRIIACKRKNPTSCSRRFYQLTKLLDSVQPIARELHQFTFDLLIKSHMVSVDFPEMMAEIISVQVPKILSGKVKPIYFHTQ
Chain of human Constitutive Androstane Receptor (CAR), NR1I3 (gene 9970) (Q14994 whole entry, looked up): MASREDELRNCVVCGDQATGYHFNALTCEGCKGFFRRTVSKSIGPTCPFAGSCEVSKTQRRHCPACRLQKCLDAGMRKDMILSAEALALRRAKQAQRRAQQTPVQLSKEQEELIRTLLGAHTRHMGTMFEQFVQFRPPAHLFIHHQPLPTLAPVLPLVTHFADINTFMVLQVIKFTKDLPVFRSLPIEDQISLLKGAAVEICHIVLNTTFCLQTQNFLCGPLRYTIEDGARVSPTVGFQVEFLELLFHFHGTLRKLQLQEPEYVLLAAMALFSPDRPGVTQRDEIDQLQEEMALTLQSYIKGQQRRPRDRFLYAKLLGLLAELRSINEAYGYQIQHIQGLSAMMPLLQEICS
Chain of Estrogen receptor beta (Homo sapiens) (Q92731 whole entry, looked up, the tested form may be a part): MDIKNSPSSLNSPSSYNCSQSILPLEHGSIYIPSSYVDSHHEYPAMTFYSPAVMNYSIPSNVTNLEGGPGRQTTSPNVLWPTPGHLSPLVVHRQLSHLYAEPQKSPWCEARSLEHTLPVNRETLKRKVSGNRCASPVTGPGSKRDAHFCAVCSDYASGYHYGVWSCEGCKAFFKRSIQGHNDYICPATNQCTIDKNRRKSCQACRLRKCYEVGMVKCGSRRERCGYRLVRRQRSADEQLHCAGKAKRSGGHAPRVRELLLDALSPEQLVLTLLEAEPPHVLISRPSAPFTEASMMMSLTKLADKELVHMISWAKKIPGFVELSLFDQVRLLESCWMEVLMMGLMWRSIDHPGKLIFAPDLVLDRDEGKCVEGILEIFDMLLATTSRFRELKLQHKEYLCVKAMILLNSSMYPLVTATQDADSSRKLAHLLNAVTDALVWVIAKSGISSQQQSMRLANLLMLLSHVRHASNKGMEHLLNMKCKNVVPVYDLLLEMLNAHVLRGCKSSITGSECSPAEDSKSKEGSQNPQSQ
T1 sequence (P03372 whole entry, looked up, the tested form may be a part): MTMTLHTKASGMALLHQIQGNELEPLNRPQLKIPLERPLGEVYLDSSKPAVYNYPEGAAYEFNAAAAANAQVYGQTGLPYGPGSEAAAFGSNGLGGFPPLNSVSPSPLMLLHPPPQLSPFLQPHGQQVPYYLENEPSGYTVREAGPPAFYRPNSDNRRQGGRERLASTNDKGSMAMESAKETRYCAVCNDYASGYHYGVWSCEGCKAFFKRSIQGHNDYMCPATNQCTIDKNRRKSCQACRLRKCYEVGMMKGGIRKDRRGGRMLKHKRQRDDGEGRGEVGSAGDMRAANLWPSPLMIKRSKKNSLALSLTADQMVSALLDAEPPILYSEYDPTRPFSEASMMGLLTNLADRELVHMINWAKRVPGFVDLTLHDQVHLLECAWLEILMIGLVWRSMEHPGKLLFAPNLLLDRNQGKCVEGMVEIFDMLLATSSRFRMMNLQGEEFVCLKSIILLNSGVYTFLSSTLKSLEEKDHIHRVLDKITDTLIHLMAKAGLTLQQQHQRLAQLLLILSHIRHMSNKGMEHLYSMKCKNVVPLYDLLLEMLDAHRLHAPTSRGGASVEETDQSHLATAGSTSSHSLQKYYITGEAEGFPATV
T1 sequence (Q92731 whole entry, looked up, the tested form may be a part): as the sequence (Q92731 whole entry, looked up, the tested form may be a part) above
Chain of Estrogen receptor (Homo sapiens) (P03372 whole entry, looked up): as the sequence (P03372 whole entry, looked up, the tested form may be a part) above
Chain of bovine Estrogen Receptor (ER), ESR1 (gene 407238) (P49884 whole entry, looked up): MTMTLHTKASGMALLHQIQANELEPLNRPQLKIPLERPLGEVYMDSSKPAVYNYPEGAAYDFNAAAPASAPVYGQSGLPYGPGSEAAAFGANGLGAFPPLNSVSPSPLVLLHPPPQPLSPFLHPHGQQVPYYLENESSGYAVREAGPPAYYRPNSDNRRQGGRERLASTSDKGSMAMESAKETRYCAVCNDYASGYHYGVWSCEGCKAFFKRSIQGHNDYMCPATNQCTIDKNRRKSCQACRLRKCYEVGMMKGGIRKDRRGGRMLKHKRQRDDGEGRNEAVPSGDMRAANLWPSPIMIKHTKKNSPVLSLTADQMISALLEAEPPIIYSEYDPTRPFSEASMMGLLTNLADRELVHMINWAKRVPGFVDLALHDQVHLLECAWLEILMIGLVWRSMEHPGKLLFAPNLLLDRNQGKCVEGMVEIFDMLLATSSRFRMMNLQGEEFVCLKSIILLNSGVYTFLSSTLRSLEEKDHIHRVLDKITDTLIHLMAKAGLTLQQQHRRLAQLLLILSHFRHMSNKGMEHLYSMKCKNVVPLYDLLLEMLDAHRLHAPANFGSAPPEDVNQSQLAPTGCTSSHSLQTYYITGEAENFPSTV

Take `CO/C=C(/C(=O)OC)c1ccccc1Oc1cc(Oc2ccccc2C#N)ncn1`: the outcome (in experiment [1]; with NCBI gene 100848466; in experiment [2]; in experiment [3]; in experiment [4]; in experiment [5]) was inactive. Further, the outcome in experiment [6], in experiment [7], in experiment [8] and in experiment [9] was inactive.
In the case of `OC(c1ccc(Cl)cc1)(c1cncnc1)c1ccccc1Cl` (stereo not given), the AC50 in [2] is 25 µM (active); in experiment [11], 11.9 µM (active); in experiment [8], 12.1 µM (active); in experiment [12] it was 12.5 µM (active). Also, the result in experiment [3], in experiment [10], in [4], in experiment [5] and in experiment [6] was inactive.
For `CCOP(=S)(OCC)SCn1c(=O)oc2cc(Cl)ccc21`, the compound was called inactive in experiment [13], in [2], in experiment [5], in experiment [6], in [8] and in experiment [12]. In the experiment with NCBI gene 100848466, the AC50 is 2.98 µM (active).
For `O=C(O)c1nc(Cl)ccc1Cl`, the outcome in experiment [5] and in [6] was inactive.
`CCON=C(CC)C1=C(O)CC(c2c(C)cc(C)cc2C)CC1=O` (stereo not given): the call in experiment [2], in [5], in experiment [6] and in [9] was inactive.
For `CC(C)C1(C)N=C(c2nc3ccccc3cc2C(=O)O)NC1=O` (stereo not given), the result in [5], in experiment [14], in experiment [6], in experiment [11], in experiment [8] and in experiment [12] was inactive.
`O=C(O)COc1nc(Cl)c(Cl)cc1Cl`: the result in [2], in experiment [5] and in experiment [6] was inactive.
Take `N#Cc1nn(-c2c(Cl)cc(C(F)(F)F)cc2Cl)c(N)c1S(=O)C(F)(F)F` (stereo not given): the compound was classed as inactive in [15], in experiment [5], in experiment [6], in [7], in experiment [8] and in experiment [9].
With `COc1nc(C)nc(NC(=O)NS(=O)(=O)c2ccccc2Cl)n1`, the call in experiment [3] and in [4] was inactive.
For the compound `COc1nc(NC(C)C)nc(NC(C)C)n1`, the compound was classed as inactive in [5], in experiment [6], in [11], in experiment [8] and in experiment [12].
With `CC(C)(C)c1ccc(CSc2cnn(C(C)(C)C)c(=O)c2Cl)cc1`, the compound was classed as inactive in [5], in [6], in experiment [11], in experiment [8] and in [12].
Regarding `COP(N)(=O)SC` (stereo not given), the call in experiment [2], in experiment [3], in [5], in [14], in [11] and in [8] was inactive. In addition, the compound was classed as inactive in [12] and in [9].
As for `COC(=O)N(OC)c1ccccc1COc1ccn(-c2ccc(Cl)cc2)n1`, the compound was classed as inactive in experiment [2], in [5], in [6], in [11], in experiment [8] and in experiment [12].
As for `CS/C(C)=N/OC(=O)N(C)SN(C)C(=O)O/N=C(\C)SC`, the outcome in experiment [2], in experiment [5], in [6], in experiment [8] and in [12] was inactive. For the same compound, the concentration at half-maximal activity (AC50) in experiment [7] is 72.2 µM (active).
In the case of `CCNc1nc(Cl)nc(NC(C)C)n1`, the compound was called inactive in [4], in experiment [5], in [6], in experiment [11], in [8] and in experiment [12].

(Values after PubChem BioAssay (EPA / NIEHS).)
